# Data reported in PubChem BioAssay (EPA / NIEHS).
# Results filed as inconclusive are left out. The source holds several records for some structures; these can differ, active in one and inactive in another. Activity calls are given as the source filed them. The calls were made as follows, unless noted: active = hit-call score of the fitted dose curve at least 0.9, where 1 is the maximum; inconclusive = response in the unintended direction; inactive = score below 0.9.
# Tests used:
# [1] = ATG_M_61_XSP2: Attagene TRANS-FACTORIAL Multi-Species (XSP2) HepG2 Assay for M61 Transcription Factor (Internal Marker) (AID 2283835; active = hit-call score of the fitted dose curve at least 0.9, where 1 is the maximum; inactive = score below 0.9;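 also: reporter mRNA of an internal background marker read by RT-PCR and capillary electrophoresis; active means a rise in signal above the DMSO baseline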)
# Method in brief: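 First, HepG2 cells are transfected with reporter units under GAL4-UAS control. Next, chemicals are applied for 24 h. Then total RNA is reverse-transcribed, amplified, fluorescently labelled and sized by capillary electrophoresis, with gain of signal scored against DMSO.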
# [2] = biological target: zebrafish Thyroid Hormone Receptor beta (TRb), thrb (gene 30607) (UniProt Q9PVE4); assay: ATG_zfTRb_XSP2: Attagene TRANS-FACTORIAL Multi-Species (XSP1) HepG2 Assay for zebrafish Thyroid Hormone Receptor beta (TRb) (AID 2283836)
# Method in brief: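 HepG2 cells transiently transfected with chimeric zebrafish TRb-GAL4 reporter units, dosed 24 h with 3 nM 6-alpha-fluorotestosterone and 1.5 nM norgestrel present. Reporter mRNA quantified by RT-PCR and capillary electrophoresis; gain fitted against DMSO.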
# [3] = biological target: frog Thyroid hormone Receptor alpha (TRa), thra-a (gene 397942) (UniProt P15204); assay: ATG_frTRa_XSP2: Attagene TRANS-FACTORIAL Multi-Species (XSP2) HepG2 Assay for frog Thyroid hormone Receptor alpha (TRa) (AID 2283839)
# Method in brief: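 Transfect HepG2 with multiple reporter units (GAL4-UAS), dose chemical, incubate 24 h. Isolate RNA, reverse-transcribe, PCR-amplify reporter, label with 6-FAM by primer extension, digest with HpaI, run capillary electrophoresis; induction scored against DMSO.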
# [4] = system: Sodium/Iodide Symporter (NIS), SLC5A5 (gene 6528); assay: CPHEA_Stoker_NIS_Inhibition_RAIU: CPHEA's Radioactive Iodide Uptake (RAIU) Assay for Sodium/Iodide Symporter (NIS) Inhibition, Stoker and Laws Labs (AID 2283841)
# Method in brief: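 HEK293T cells stably expressing human NIS (hNIS-HEK293T-EPA) were exposed to test chemicals at 0.001–100uM (0.5% final DMSO) with 125I at a final 329pM in HBSS/10mM HEPES pH 7.4. After 2 hours at room temperature and ice-cold washes, intracellular 125I was counted as CPM and normalized to DMSO wells.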
# [5] = system: turtle Thyroid Hormone Receptor, alpha (TRa), gene 101949057; assay: ATG_trTRa_XSP2: Attagene TRANS-FACTORIAL Multi-Species (XSP1) HepG2 Assay for turtle Thyroid Hormone Receptor, alpha (TRa) (AID 2283834);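 also: hits raise reporter mRNA over the DMSO baseline so AC50 marks activators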
# Method in brief: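 Transfection of HepG2 with multiple reporter transcription units, then chemical dosing for 24 h. Total RNA was reverse-transcribed, reporter sequences PCR-amplified and FAM-labelled, then sized by capillary electrophoresis. DMSO served as baseline.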
# [6] = ATG_XTT_Cytotoxicity_XSP2: Cytotoxicity Assessment in the Attagene TRANS-FACTORIAL Multi-Species (XSP2) HepG2 Assay (AID 2283837)
# Method in brief: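 HepG2 cells, transiently transfected with multiple reporter constructs, exposed to chemical for 24 h. Cell number assessed with XTT fluorescence read-out; loss of signal fitted relative to DMSO.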
# [7] = biological target: human Thyroid hormone Receptor alpha (TRa), THRA (gene 7067) (UniProt P10827); assay: ATG_hTRa_XSP2: Attagene TRANS-FACTORIAL Multi-Species (XSP2) HepG2 Assay for human Thyroid hormone Receptor alpha (TRa) (AID 2283838)
# Method in brief: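 HepG2 cells were transiently transfected with GAL4-UAS reporter units for chimeric human TRa-Gal4 and dosed for 24 hours, with 3 nM 6-alpha-fluorotestosterone and 1.5 nM norgestrel present. Reporter mRNA was quantified by RT-PCR, FAM labelling and capillary electrophoresis, with gain of signal fitted versus DMSO.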
# [8] = biological target: human Thyroid hormone Receptor beta (TRb), THRB (gene 7068) (UniProt P10828); assay: ATG_hTRb_XSP2: Attagene TRANS-FACTORIAL Multi-Species (XSP2) HepG2 Assay for human Thyroid hormone Receptor beta (TRb) (AID 2283840);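 also: actives raise reporter mRNA so potency reflects agonist-like gain of signal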
# Method in brief: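 Transient transfection of human HepG2 with multi-species NR-Gal4/GAL4-UAS reporter constructs; 24 h compound treatment; RNA isolation, reverse transcription, PCR and HpaI digest; capillary electrophoresis of labeled fragments; activity fitted upward versus DMSO.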
# PGR (gene 5241) = PGR (gene 5241) (UniProt P06401); assay: TOX21_PR_BLA_Followup_Antagonist_ratio: Tox21 HEK293 Progesterone Receptor (PR) Antagonism Beta-lactamase Follow-Up Assay, Ratio (AID 2283934)
# Method in brief: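 PR-UAS-bla HEK293T cells, 3,000/well in 2% charcoal-stripped FBS, given compound plus 1nM R5020 agonist for 16 hr at 37C. Beta-lactamase FRET substrate 2 hours, ratio cleaved/uncleaved fluorescence; viability by CellTiter-Glo in same wells.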
# [9] = TOX21_PR_BLA_Followup_Agonist_viability: Viability Assessment in the Tox21 HEK293 Progesterone Receptor (PR) Agonism Beta-lactamase Follow-Up Assay (AID 2283935);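 also: signal loss means lower viability so actives are cytotoxic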
# Method in brief: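 PR-UAS-bla HEK293T cells in 2% charcoal-stripped FBS medium, plated 6 hr before compound addition, exposed 16 hr at 37C. Viability read by CellTiter-Glo ATP luminescence after 30 min at room temperature, in the same wells as the beta-lactamase readout.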
# [10] = TOX21_PR_BLA_Followup_Antagonist_viability: Viability Assessment in the Tox21 HEK293 Progesterone Receptor (PR) Antagonism Beta-lactamase Follow-Up Assay (AID 2283936);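 also: hits lower the luminescence signal meaning cytotoxicity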
# Method in brief: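 PR-UAS-bla HEK293T cells (3,000/well, 2% charcoal-stripped FBS) given compound plus R5020 agonist, 16 h at 37C. CellTiter-Glo added after bla read, 30 min at room temperature; luminescence loss indicates cytotoxicity.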
# [11] = CEETOX_H295R_11DCORT_noMTC: CeeTox H295R High-throughput Steroidogenesis Assay for 11-Deoxycortisol (11DCORT), maximum tolerated concentration (MTC) filtered results only (AID 2283911; active = hit-call score of the fitted dose curve at least 0.9, where 1 is the maximum; inactive = score below 0.9); settings: actives raise or lower the signal
# Method in brief: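 Steroidogenesis was stimulated in H295R cells with 10 uM forskolin for 48 h before a 48 h chemical exposure. Secreted 11-deoxycortisol was measured by tandem mass spectrometry and fitted bidirectionally against DMSO controls.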
# [12] = CEETOX_H295R_OHPREG_noMTC: CeeTox H295R High-throughput Steroidogenesis Assay for OH-Pregnenolone (OHPREG), maximum tolerated concentration (MTC) filtered results only (AID 2283912; active = hit-call score of the fitted dose curve at least 0.9, where 1 is the maximum; inactive = score below 0.9); settings: actives raise or lower the signal
# Method in brief: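 Steroidogenesis in H295R cells (OECD 456, modified): after 48 h forskolin priming and 48 h chemical treatment, secreted 17alpha-hydroxypregnenolone is measured by HPLC-MS/MS. Activity is fitted in both directions against DMSO; concentrations are not filtered by MTT-based MTC.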
# [13] = CEETOX_H295R_OHPROG_noMTC: CeeTox H295R High-throughput Steroidogenesis Assay for OH-Progesterone (OHPROG), maximum tolerated concentration (MTC) filtered results only (AID 2283914; active = hit-call score of the fitted dose curve at least 0.9, where 1 is the maximum; inactive = score below 0.9); settings: actives raise or lower the signal
# Method in brief: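 Forskolin 10 uM, 48 h prestim → test cmpd in DMSO (0.1% final), 48 h → medium MTBE extraction → LC-MS/MS quant of 17alpha-OH-progesterone. Bidirectional fit vs DMSO; no MTT-based MTC filtering.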
# [14] = CEETOX_H295R_CORTISOL_noMTC: CeeTox H295R High-throughput Steroidogenesis Assay for Cortisol, maximum tolerated concentration (MTC) filtered results only (AID 2283916; active = hit-call score of the fitted dose curve at least 0.9, where 1 is the maximum; inactive = score below 0.9); settings: actives raise or lower the signal
# Method in brief: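 Cortisol secretion measured by LC-MS/MS after 48 h chemical treatment (final 0.1% DMSO) of forskolin-primed (10 uM, 48 h) H295R cells; gain or loss fitted relative to DMSO, without maximum-tolerated-concentration filtering.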
# [15] = CEETOX_H295R_CORTIC_noMTC: CeeTox H295R High-throughput Steroidogenesis Assay for Corticosterone (CORTIC), maximum tolerated concentration (MTC) filtered results only (AID 2283917; active = hit-call score of the fitted dose curve at least 0.9, where 1 is the maximum; inactive = score below 0.9); settings: actives raise or lower the signal
# Method in brief: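 Following OECD 456 with minor changes, H295R cultures received 10 uM forskolin for 48 h, then test chemical at 0.1% DMSO for 48 h. Media steroids were extracted and measured by LC-MS/MS.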
# [16] = CEETOX_H295R_DOC_noMTC: CeeTox H295R High-throughput Steroidogenesis Assay for DOC, maximum tolerated concentration (MTC) filtered results only (AID 2283918; active = hit-call score of the fitted dose curve at least 0.9, where 1 is the maximum; inactive = score below 0.9); settings: actives raise or lower the signal
# Method in brief: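 11-Deoxycorticosterone secreted by human adrenal H295R cells quantified by HPLC-MS/MS after 48 h chemical exposure (0.1% DMSO), following 48 h 10 uM forskolin prestimulation. Concentrations not filtered by MTT-derived MTC; bidirectional fitting.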
# [17] = CEETOX_H295R_PROG_noMTC: CeeTox H295R High-throughput Steroidogenesis Assay for Progesterone (PROG), maximum tolerated concentration (MTC) filtered results only (AID 2283920; active = hit-call score of the fitted dose curve at least 0.9, where 1 is the maximum; inactive = score below 0.9); settings: actives raise or lower the signal
# Method in brief: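 H295R cells; forskolin 10 uM x 48 h prestim; test cpd 48 h, 0.1% DMSO final; media progesterone via LC-MS/MS; bidirectional fit vs DMSO; no MTT-based MTC filter applied.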
# zebrafish Thyroid Hormone Receptor beta (TRb), thrb (gene 30607), sequence (Q9PVE4 whole entry, looked up, the tested form may be a part): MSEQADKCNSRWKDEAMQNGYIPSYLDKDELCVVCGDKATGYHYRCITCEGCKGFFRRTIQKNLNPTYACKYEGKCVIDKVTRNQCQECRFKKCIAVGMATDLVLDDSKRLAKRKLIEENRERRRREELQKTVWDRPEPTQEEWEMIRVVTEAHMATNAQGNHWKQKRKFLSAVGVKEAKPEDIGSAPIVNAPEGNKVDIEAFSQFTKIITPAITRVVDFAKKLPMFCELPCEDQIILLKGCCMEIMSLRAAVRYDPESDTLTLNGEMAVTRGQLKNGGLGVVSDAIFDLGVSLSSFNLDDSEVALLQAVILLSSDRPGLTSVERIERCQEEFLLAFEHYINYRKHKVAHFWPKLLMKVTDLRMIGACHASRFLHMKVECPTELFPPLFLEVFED
# human Thyroid hormone Receptor alpha (TRa), THRA (gene 7067), sequence (P10827 whole entry, looked up, the tested form may be a part): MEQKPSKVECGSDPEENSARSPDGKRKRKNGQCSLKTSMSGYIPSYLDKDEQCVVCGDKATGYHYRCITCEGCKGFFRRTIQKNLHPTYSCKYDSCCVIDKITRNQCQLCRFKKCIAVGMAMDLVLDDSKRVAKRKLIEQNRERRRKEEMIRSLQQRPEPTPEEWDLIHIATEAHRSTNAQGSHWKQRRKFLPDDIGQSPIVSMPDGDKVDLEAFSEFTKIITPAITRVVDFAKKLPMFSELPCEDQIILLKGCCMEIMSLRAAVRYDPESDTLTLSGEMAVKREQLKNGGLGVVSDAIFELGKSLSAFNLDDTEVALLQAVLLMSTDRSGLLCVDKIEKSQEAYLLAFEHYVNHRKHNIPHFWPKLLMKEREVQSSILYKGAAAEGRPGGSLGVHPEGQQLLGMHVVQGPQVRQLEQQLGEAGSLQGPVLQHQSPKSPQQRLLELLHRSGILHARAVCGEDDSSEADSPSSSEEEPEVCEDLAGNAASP
# PGR (gene 5241), sequence (P06401 whole entry, looked up): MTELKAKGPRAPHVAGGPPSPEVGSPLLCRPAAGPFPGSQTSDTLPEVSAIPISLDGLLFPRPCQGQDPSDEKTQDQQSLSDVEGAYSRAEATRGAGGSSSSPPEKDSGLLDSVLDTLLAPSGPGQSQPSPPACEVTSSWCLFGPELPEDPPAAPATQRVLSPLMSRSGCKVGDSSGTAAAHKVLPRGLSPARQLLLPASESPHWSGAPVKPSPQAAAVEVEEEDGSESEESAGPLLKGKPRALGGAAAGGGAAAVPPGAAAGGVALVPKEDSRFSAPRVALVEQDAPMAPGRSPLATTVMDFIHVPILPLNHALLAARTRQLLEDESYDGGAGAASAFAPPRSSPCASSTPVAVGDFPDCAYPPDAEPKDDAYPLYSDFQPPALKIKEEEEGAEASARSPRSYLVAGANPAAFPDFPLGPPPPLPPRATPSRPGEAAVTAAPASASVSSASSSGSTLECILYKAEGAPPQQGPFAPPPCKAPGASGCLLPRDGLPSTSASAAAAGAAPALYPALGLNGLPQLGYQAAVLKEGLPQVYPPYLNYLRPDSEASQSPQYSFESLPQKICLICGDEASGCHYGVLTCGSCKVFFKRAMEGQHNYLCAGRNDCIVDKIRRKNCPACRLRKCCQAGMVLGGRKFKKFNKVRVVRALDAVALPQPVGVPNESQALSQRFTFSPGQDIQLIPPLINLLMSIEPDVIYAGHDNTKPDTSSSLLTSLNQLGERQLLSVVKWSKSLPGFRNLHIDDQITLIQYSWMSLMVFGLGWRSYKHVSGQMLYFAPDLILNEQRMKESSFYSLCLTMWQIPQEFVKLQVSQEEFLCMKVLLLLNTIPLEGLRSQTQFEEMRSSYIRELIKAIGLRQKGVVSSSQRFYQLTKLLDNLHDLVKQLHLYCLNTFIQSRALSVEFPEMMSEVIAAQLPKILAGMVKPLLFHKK
# frog Thyroid hormone Receptor alpha (TRa), thra-a (gene 397942), sequence (P15204 whole entry, looked up, the tested form may be a part): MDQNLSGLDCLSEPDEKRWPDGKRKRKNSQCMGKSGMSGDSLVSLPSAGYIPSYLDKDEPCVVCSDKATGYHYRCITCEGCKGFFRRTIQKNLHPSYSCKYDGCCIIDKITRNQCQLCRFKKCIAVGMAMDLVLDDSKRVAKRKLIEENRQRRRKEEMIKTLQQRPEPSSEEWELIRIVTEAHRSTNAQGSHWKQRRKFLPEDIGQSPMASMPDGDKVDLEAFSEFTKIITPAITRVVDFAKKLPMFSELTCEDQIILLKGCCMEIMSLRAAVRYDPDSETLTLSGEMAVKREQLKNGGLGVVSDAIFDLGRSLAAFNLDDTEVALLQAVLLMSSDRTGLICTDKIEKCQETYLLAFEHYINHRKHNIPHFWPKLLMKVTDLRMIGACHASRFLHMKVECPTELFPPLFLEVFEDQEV
# human Thyroid hormone Receptor beta (TRb), THRB (gene 7068), sequence (P10828 whole entry, looked up, the tested form may be a part): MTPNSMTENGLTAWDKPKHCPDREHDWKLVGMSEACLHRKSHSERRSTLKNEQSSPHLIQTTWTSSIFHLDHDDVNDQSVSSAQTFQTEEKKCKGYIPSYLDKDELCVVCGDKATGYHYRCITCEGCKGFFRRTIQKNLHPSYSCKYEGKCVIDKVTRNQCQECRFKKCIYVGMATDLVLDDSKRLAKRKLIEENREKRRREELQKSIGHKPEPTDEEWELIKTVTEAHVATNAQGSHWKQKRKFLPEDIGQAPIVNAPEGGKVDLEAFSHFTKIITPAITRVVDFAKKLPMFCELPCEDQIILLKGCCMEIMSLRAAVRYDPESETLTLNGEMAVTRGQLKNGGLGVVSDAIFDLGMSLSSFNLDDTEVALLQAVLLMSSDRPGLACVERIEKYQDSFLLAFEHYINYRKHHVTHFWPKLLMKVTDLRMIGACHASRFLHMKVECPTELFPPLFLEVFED
smiles,measurement,setting,value
CCCN(CCC)c1c([N+](=O)[O-])cc(C(F)(F)F)cc1[N+](=O)[O-],outcome,[1],inactive
same,outcome,[2],inactive
same,outcome,[3],inactive
same,outcome,[4],inactive
C#CCN1C(=O)COc2cc(F)c(N3C(=O)C4=C(CCCC4)C3=O)cc21,AC50,[4],50 µM (active)
O=S(=O)(O)C(F)(F)C(F)(F)C(F)(F)C(F)(F)C(F)(F)C(F)(F)C(F)(F)C(F)(F)F,outcome,[1],inactive
same,outcome,[4],inactive
C[C@H]1[C@H](c2ccc(Cl)cc2)SC(=O)N1C(=O)NC1CCCCC1,outcome,[4],inactive
CCC(C)Nc1c([N+](=O)[O-])cc(C(C)(C)C)cc1[N+](=O)[O-] (centres undefined),outcome,[4],inactive
O=C1c2ccccc2C(=O)N1SC(Cl)(Cl)Cl,AC50,[4],11.6 µM (active)
COP(=S)(OC)Oc1ccc([N+](=O)[O-])cc1,outcome,[5],inactive
same,outcome,[2],inactive
same,outcome,[6],inactive
same,outcome,[7],inactive
same,outcome,[3],inactive
same,outcome,[8],inactive
same,AC50,PGR (gene 5241),38.4 µM (active)
same,outcome,[9],inactive
same,outcome,[10],inactive
CCN(CC)C(=O)SCc1ccc(Cl)cc1,AC50,[4],50 µM (active)
CCOCN(C(=O)CCl)c1c(C)cccc1CC,outcome,[2],inactive
same,outcome,[8],inactive
CCS(=O)(=O)c1cccnc1S(=O)(=O)NC(=O)Nc1nc(OC)cc(OC)n1,outcome,[11],inactive
same,outcome,[12],inactive
same,outcome,[13],inactive
same,outcome,[14],inactive
same,outcome,[15],inactive
same,AC50,[16],7.07 µM (active)
same,AC50,[17],16.7 µM (active)
CCc1ccc(C(=O)NN(C(=O)c2cc(C)cc(C)c2)C(C)(C)C)cc1,outcome,[4],inactive
O=C(O)C(F)(F)C(F)(F)C(F)(F)C(F)(F)C(F)(F)C(F)(F)C(F)(F)F,outcome,[1],inactive
same,outcome,[2],inactive
same,outcome,[3],inactive
same,outcome,[8],inactive
same,outcome,[4],inactive
CCCN(CCOc1c(Cl)cc(Cl)cc1Cl)C(=O)n1ccnc1,outcome,[1],inactive
same,outcome,[2],inactive
same,outcome,[7],inactive
same,outcome,[3],inactive
same,outcome,[8],inactive
same,AC50,[4],76.5 µM (active)
same,AC50,PGR (gene 5241),32.3 µM (active)
same,outcome,[9],inactive
same,outcome,[10],inactive
ClC1C(Cl)C(Cl)C(Cl)C(Cl)C1Cl (centres undefined),outcome,[4],inactive
same,outcome,PGR (gene 5241),inactive
same,outcome,[9],inactive
same,outcome,[10],inactive
CCC(C)(NC(=O)c1cc(Cl)c(C)c(Cl)c1)C(=O)CCl (centres undefined),AC50,[4],31.4 µM (active)
